Shown are actives, neighbours in structure and some others; about 5.1% of the full set was active somewhere.
S1P4 antag = antagonists of human S1P4 receptor; O95977; S1P4-expressing cells, antagonist mode, reporter read-out; inhibition, % at 4.98 µM; 220,000 tested, 0.26% active; in the data active = inhibition above about 29%;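 also: 0% = wells stimulated with agonist and 100% = vehicle wells without agonist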
KCC2 mod = modulates chloride dependent transport by human KCC2; AID 1456; Q9H2X9; KCC2 cells, thallium flux FluoZin-2 fluorescence; B-score of Tl+ flux slope (higher = more flux/activation; lower = inhibition) at 10 µM; 190,000 tested, 2.2% active;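 active = thallium flux slope and its plate-corrected score both differing from the plate sample mean at a set confidence after two filtering rounds, in either direction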;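 also: slope of fluorescence scaled to starting intensity during 10 to 20 s after thallium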
RAM inhibit = blocks the yeast RAM network. S. cerevisiae dse1pr::URA3 reporter, 5-FOA growth OD615, 2 d; analog-sensitive cbk1-as2 kinase mutant strain. 190,000 tested, 1.8% active. inhibition, % at 50 µM;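 active = inhibition above a set limit, 3 SD over mean compound inhibition, cut at about 8.4% in these data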;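 also: 0% = DMSO-only wells with no growth and 100% = 10 µM 1-NA-PP1 full growth; inhibition rescues growth on 5-FOA so higher OD means more RAM inhibition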
S1P4 ag = agonists of human S1P4 receptor; activation, % at 4.98 µM; O95977; 220,000 tested, 0.35% active; S1P4-expressing cell line, agonist reporter assay; AID 1509; in the data active = activation above about 11%;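 also: 0% = DMSO vehicle and 100% = reference agonist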
ROMK mod = modulators of human ROMK potassium channel. P48048. Tet-inducible ROMK, thallium flux fluorescence; actives lie on both sides. B-score at 10 µM. 130,000 tested, 2% active;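 active = signal ratio slope over the read window, or its plate-corrected B-score, at least 3 SD from the plate mean, either direction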;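 also: B-score of the F/F0 ratio slope over 7 to 12 s after thallium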
S1P3 antagonist = blocks the human S1P3 receptor; inhibition, % at 4.98 µM; 170,000 tested, 0.27% active; CHO S1P3 NFAT-BLA reporter, FRET fluorescence, antagonist mode; AID 485;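 active = inhibition above the plate cutoff, the mean inhibition of test wells on that plate plus 3 SD, cut at about 28% in these data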;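 also: cells challenged with S1P at its EC80 of 0.8 µM; blue over green emission ratio from cleaved BLA substrate after 4 h stimulation; 0% = S1P-stimulated wells and 100% = unstimulated DMSO-only wells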
S1P4 antag cf = confirmation of human S1P4 receptor antagonists | shares compounds with S1P4 antag | S1P4-expressing cell line, antagonist mode, reporter read-out | inhibition, % at 4.98 µM | 520 tested, 71% active | AID 1524; in the data active = inhibition above about 30%
S1P1 antag = human S1P1 antagonism as S1P4 antagonist counter-screen; shares compounds with S1P4 antag; cell-based S1P1 antagonist counterscreen, inhibition; inhibition, % at 4.98 µM; 520 tested, 37% active; in the data active = inhibition above about 40%;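 also: receptor stimulated with S1P near its EC80; 0% = agonist stimulated wells and 100% = vehicle only wells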
Target sequence (P21453 whole entry, looked up): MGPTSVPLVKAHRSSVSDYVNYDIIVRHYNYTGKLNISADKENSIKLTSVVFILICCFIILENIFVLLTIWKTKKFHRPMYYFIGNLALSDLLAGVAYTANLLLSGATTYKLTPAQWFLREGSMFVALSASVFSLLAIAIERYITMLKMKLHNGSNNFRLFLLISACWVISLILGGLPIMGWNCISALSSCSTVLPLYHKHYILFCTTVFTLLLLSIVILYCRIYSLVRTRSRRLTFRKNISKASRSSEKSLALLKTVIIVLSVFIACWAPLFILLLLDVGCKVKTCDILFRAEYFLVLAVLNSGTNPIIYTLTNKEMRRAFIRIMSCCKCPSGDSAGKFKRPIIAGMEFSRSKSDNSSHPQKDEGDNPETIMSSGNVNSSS
ROMK hit retest = human ROMK channel modulation, retest confirmation. 3,000 tested, 54% active. ROMK thallium flux, fluorescence ratio; active compounds read low. shares compounds with ROMK mod. normalized thallium flux (F/F0 slope) at 10 µM. AID 1917;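 active = Flux at 10 µM at least 3 SD below or above vehicle control mean in one or both replicates; inconclusive = no clear call, values can overlap the other calls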
The depositor's hits bear a star; ? = inconclusive; . = no result given.

SMILES | S1P4 antag | KCC2 mod | RAM inhibit | S1P4 ag | ROMK mod | S1P3 antagonist | S1P4 antag cf | S1P1 antag | ROMK hit retest
COc1ccc(N=C2S/C(=C\c3ccc(N4CCOCC4)o3)C(=O)N2CCc2c[nH]c3ccccc23)cc1 | 55* | -0.83 | 6 | 0 | . | . | 68* | 30 | 0.058*
CC1CCC2C(=O)N(c3ccccc3OC(=O)c3ccccc3F)C(=O)C2C1 (stereo not given) | 2 | 1.8 | 1 | 0 | 0.18 | -23 | . | . | .
COc1cc(CNCCCN2CCOCC2)cc(Br)c1OCc1ccc(Cl)cc1 | 30* | 0.058 | 1 | 2 | -3.8* | 4 | 52* | 39 | ?
OC(CNCC1CCCO1)Cn1c2ccc(Cl)cc2c2cc(Cl)ccc21 (stereo not given) | 8 | 0.013 | -1 | -2 | . | . | . | . | .
CC(=O)Nc1cccc(C(=O)/C=C/c2ccc(F)cc2)c1 | 46* | -0.17 | 1 | -1 | -3.7* | -1 | 72* | 23 | 0.053*
Nc1cnc(CNc2ccccc2Cl)cn1 | . | 0.85 | . | . | . | . | . | . | .
O=S(=O)(Nc1nc2ccccc2nc1-[n+]1cccc(N=C([O-])c2ccccc2Cl)c1)c1ccccc1 | 4 | 0.8 | . | 0 | . | -2 | . | . | 0.053*
Cc1cc(N2CCOCC2)ccc1/C=C\[N+](=O)[O-] | 39* | -0.033 | -1 | -2 | -4.5* | -15 | 82* | -24 | 0.05*
CC/C(=C\C1CCCCC1)C(NP(=O)(c1ccccc1)c1ccccc1)c1ccccc1 (stereo not given) | 11 | 0.72 | 5 | 0 | -0.88 | -9 | . | . | .
N#Cc1ccc(/C=C/C(=O)c2cccnc2)cc1 | 44* | -1.1 | 0 | 1 | -3.3* | -5 | 53* | 52* | 0.045*
Cc1ccc(S(=O)(=O)CCSC(=N)N)cc1 | -2 | 0.11 | 1 | 1 | 0.11 | -12 | . | . | .
Cc1ccc(N2C(=O)CC(Sc3ccccc3C(=O)O)C2=O)cc1 (stereo not given) | -13 | 0.051 | 1 | 1 | 0.12 | 2 | . | . | .
O=C(/C=C/c1ccccc1)CC(O)(c1ccccc1)C(F)(F)F (stereo not given) | 47* | -0.63 | 3 | -2 | -4.8* | . | 106* | 41* | 0.052*
Cc1cc(Cl)n2c(nc3cc(F)c(F)cc32)c1C#N | 31* | -1.9 | -1 | 3 | -7.2* | -10 | 112* | 81* | 0.053*
O=C(NC(=O)N1CCN(c2ccc([N+](=O)[O-])cn2)CC1)c1c(Cl)cccc1Cl | 2 | 0.25 | . | 2 | -0.68 | 3 | . | . | .
Cc1ccc(-n2nnnc2Sc2ccc(S(=O)(=O)NCCN(C)C)cc2[N+](=O)[O-])cc1 | 49* | -0.037 | 2 | 3 | -3.5* | -6 | 68* | 59* | 0.057*
Cc1ccc2c(Cl)cc(Cl)c(OCC(=O)Nc3cccc(S(N)(=O)=O)c3)c2n1 | -13 | 2.4 | 4 | 9 | . | 2 | . | . | .
COC(=O)c1cccc(C(=O)Nc2cnc3ccccc3c2)n1 | -12 | -0.19 | 4 | -1 | . | 15 | . | . | 0.05*
O=C1C2C3C=CC(C4CC34)C2C(=O)N1c1ccc2c(c1)OCO2 (stereo not given) | -9 | 0.11 | 2 | 2 | -0.095 | -15 | . | . | .
O=C(Cc1cccs1)NNC(=S)NCc1ccc(Cl)cc1 | 15 | -1.5 | 4 | -4 | . | . | . | . | .
CCc1nn2c(NCCOC)cc(C)nc2c1-c1ccc(F)cc1 | 15 | -0.76 | 2 | 0 | -0.066 | 12 | . | . | .
COc1cc(/C=C(/NC(C)=O)C(=O)O)cc(Cl)c1OCc1ccc(Br)cc1 | -23 | 0.0077 | . | 0 | . | -8 | . | . | .
FC(F)(F)c1ccc(/C=N/NC(=S)NC2CCCCC2)cc1 | -1 | 0.2 | 5 | -1 | -0.054 | -16 | . | . | .
CCOC(=O)C1(Cc2ccccc2)CCN(Cc2cn(CC(=O)OC)c3ccccc23)CC1 | 30* | 0.88 | -1 | 1 | -3.3* | 0 | 5 | 16 | 0.055*
COc1ccc(/C=C/C(=O)c2cc(F)ccc2OC(=O)c2ccccc2OC)cc1OC | 47* | -1.6 | 8 | 1 | 2.1 | 26 | 82* | 99* | .
